Screening data: PubChem, The Scripps Research Institute Molecular Screening Center
Shown are actives, neighbours in structure and some others; about 2.6% of the full set was active somewhere.
PAD4 FP inh = PAD4 (human) enzyme inhibition; Q9UM07; recombinant PAD4, RCA probe fluorescence polarization; inhibition, % at 6.36 µM; actives 0.41% (n = 330,000); AID 485272;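 active = percent inhibition above a cutoff equal to the mean of all tested compounds plus 3 SD, cut at about 15% in these data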;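 also: 0% = PAD4 with RCA probe and DMSO and 100% = probe without PAD4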
Target sequence (Q9UM07 whole entry, looked up): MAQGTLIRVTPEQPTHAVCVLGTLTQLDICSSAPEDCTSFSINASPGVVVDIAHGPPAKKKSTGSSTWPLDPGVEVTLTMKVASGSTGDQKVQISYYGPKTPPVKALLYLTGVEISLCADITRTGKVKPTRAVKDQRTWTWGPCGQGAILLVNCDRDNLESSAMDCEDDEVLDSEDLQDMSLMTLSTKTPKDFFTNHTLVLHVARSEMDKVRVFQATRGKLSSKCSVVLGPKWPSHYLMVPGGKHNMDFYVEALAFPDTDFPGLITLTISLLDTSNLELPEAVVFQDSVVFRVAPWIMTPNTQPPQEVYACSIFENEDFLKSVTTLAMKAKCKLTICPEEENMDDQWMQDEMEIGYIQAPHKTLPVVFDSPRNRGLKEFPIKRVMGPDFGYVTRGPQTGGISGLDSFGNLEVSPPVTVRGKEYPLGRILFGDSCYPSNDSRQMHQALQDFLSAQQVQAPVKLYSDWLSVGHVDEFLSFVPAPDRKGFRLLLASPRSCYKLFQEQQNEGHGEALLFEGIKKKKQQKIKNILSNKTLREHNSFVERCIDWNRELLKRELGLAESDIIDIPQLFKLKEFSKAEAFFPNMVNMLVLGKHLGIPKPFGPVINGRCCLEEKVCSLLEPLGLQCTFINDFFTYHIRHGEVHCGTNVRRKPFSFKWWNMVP
PRMT1 FP inh = blocks human protein arginine methyltransferase 1; actives 1.3% (n = 370,000); inhibition, % at 2.79 µM; Q99873; recombinant PRMT1, activity-based probe fluorescence polarization;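 active = inhibition above about 21% made by adding two undisclosed values, limit read from the data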
SIAE inh = blocks human sialic acid acetylesterase; inhibition, % at 9.66 µM; SIAE FP-Rh probe binding, fluorescence polarization; AID 1053197; Q9HAT2; actives 0.69% (n = 370,000);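 active = inhibition above a cutoff: mean of compounds within the control limits plus 3 SD of those, cut at about 17% in these data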;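 also: 0% = plate median of compound wells and 100% = probe without SIAE protein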
PME-1 primary = PME-1 (human) inhibition; recombinant PME-1, FP-Rh probe fluorescence polarization; inhibition, % at 5.9 µM; actives 0.53% (n = 320,000); AID 2130;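 active = inhibition above the campaign mean of all compounds plus 3 SD, cut at about 26% in these data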;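 also: competitive labeling of PME-1 active site by serine hydrolase directed probe; 0% = PME-1 with DMSO and 100% = wells lacking PME-1 enzyme; inhibitors block probe labeling so polarization falls and inhibition rises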
TCR-CD3 inh = human TCR-CD3 binding inhibition | TAMRA-labeled TCR probe fluorescence, biochemical | inhibition, % at 9.4 µM | actives 0.37% (n = 360,000) | AID 651800; in the data active = inhibition above about 19%;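 also: recombinant mutant TCR 2C K166C tagged with TAMRA read by polarization; 0% = receptor in buffer alone and 100% = receptor with positive control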
Fam108B inh = blocks mouse Fam108B hydrolase in RBBP9 counter-screen; actives 0.33% (n = 300,000); recombinant Fam108B, FP-Rh probe fluorescence polarization; inhibition, % at 9.51 µM;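 active = inhibition above the screen mean inhibition plus 3 SD, computed separately per campaign, cut at about 18% in these data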;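 also: inhibitors lower polarization as less probe binds the enzyme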
SIAE inh conf = human SIAE inhibition, confirmation; shares compounds with SIAE inh; SIAE FP-Rh activity-based probe, fluorescence polarization; inhibition, % at 9.66 µM; actives 13% (n = 2,300); AID 1117263;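 active = mean inhibition of the replicates above the hit cutoff set in the primary screen, cut at about 17% in these data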;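 also: 0% = SIAE with DMSO and probe and 100% = probe without SIAE; inhibitors lower polarization as more probe stays unbound to SIAE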
Numbers without * were called inactive; nt = no result given.

SMILES	PAD4 FP inh	PRMT1 FP inh	SIAE inh	PME-1 primary	TCR-CD3 inh	Fam108B inh	SIAE inh conf
Nc1cccc(Nc2ccccc2)c1	-27	-5	6	-2	4	3	nt
CCOc1ccc(CCNC(=O)Cc2ccc(NC(=O)C3=C(C)OCCS3)cc2)cc1	-1	2	19*	-3	5	-2	8
Cc1ccc(NC2=CC(=O)CC(C)(C)C2)cc1F	-6	-2	-7	0	-7	0	nt
COCCCNC(=O)CC[C@H]1O[C@@H](n2cnc3c(NC(=O)c4ccccc4)ncnc32)[C@H](O)[C@@H]1O	nt	-2	2	nt	3	nt	nt
Nc1[nH]c(C(=O)c2ccccc2)c(-c2ccc(Cl)cc2Cl)c1C(=O)NCCc1c[nH]c2ccccc12	nt	2	19*	nt	4	nt	15
COc1ccc(C(=O)NNC(=S)NC(=O)c2ccco2)cc1	3	-1	0	7	12	0	nt
Cn1cccc1Cc1nnc(SCC(=O)Nc2ccc3c(c2)OCCO3)n1-c1ccc(F)cc1	-2	8	20*	-4	-2	0	-5
C[C@@H]1COc2cc(Br)ccc2S(=O)(=O)N1Cc1cn(Cc2ccc(C(F)(F)F)cc2)nn1	nt	-1	-3	nt	nt	nt	nt
COC(=O)[C@]12C[C@H](CC(=O)N3CCSCC3)C(=O)N(CCC3=CCCCC3)C1=C[C@H](C(C)C)O[C@@H]2C1CC1	nt	-2	-2	nt	nt	nt	nt
CC1=C(C(=O)Nc2ccc(C)cc2)C(c2ccco2)NC(=O)N1 (centres undefined)	2	-2	23*	6	-9	-5	-9
COc1ccccc1/C=N\NC(=O)c1cccc(S(=O)(=O)N(C)C)c1	nt	3	3	nt	nt	nt	nt
Cc1c(Cl)cccc1NC(=O)C1CC(=O)N(C2CCCC2)C1 (centres undefined)	nt	3	0	nt	3	nt	nt
O=C(NCSc1ccccc1)c1ccccc1	3	2	1	6	0	9	nt
O=C(COC(=O)C1CC(=O)N(c2ccccc2)C1)c1ccccc1 (centres undefined)	1	-4	14	-1	7	-1	nt
COc1ccc(N(CC(=O)Nc2ccc(C)cn2)S(=O)(=O)c2c(C)nn(C)c2C)cc1	0	-3	-2	3	0	4	nt
COc1ccccc1Nc1ccc2c(O)cc(S(=O)(=O)O)cc2c1	nt	37*	28*	nt	40*	nt	53*
O=C(Nc1nc2ccccc2[nH]1)C12CC3CC(CC(C3)C1)C2	-2	-1	18*	-5	2	-2	-5
COc1cc(CNc2ccc(O)cc2)cc(Br)c1OCc1ccccc1	10	9	26*	16	22*	13	5
Nc1ccccc1NC1=CC(=O)CC(c2ccco2)C1 (centres undefined)	-1	3	19*	1	-2	1	3
COc1ccc(C2CC(=O)Nc3ccccc3S2(=O)=O)cc1OC (centres undefined)	2	5	18*	0	-1	3	0
CCC[C@H]1[C@@H](OC(=O)NCc2ccc(OC)c(OC)c2)CC[C@@]23CCCN2C(=O)CCC[C@@H]13	nt	2	7	nt	nt	nt	nt
COc1cc2ccccc2cc1C(=O)N1CCCC1	-5	-1	22*	3	-3	-1	-6
CCOC(=O)CC(=O)CSc1nc2c(sc(=S)n2-c2ccc(OCC)cc2)c(=O)[nH]1	-2	3	20*	2	-3	5	-2
CCOC(=O)CNC(=O)c1ccc(C)cc1	-1	0	-3	2	-4	-2	nt
O=C(Nc1ccc(F)cc1)Nc1cc(S(=O)(=O)N2CCOCC2)ccc1N1CCCC1	1	3	20*	0	0	0	17*
SMILES	PAD4 FP inh	PRMT1 FP inh	SIAE inh	PME-1 primary	TCR-CD3 inh	Fam108B inh	SIAE inh conf
COCCNc1nc(-c2ccc(OC)cc2)c(-c2ccc(OC)cc2)s1	-2	3	19*	9	-9	3	7
CCN(CC)CCNc1nc2c(c(=O)[nH]c(=O)n2C)n1CCCc1ccccc1	3	-6	19*	-3	-3	-4	3
CC(C)(C)c1ccc(S(=O)(=O)N2CCC(C(=O)NCCC3=CCCCC3)CC2)cc1	nt	-1	-3	nt	nt	nt	nt
O=C(Cc1c[nH]c2ccccc12)Nc1ccc(Nc2cccnc2)c(-c2ccc(F)c(F)c2)c1	nt	-2	28*	nt	-1	nt	10
Oc1ccc(Nc2nc(-c3cccs3)cs2)cc1	2	14	20*	10	-3	5	6
COc1ccc2c(c1)CN1C(=O)N(CCc3ccccc3)S(=O)(=O)CC21 (centres undefined)	nt	0	-7	nt	nt	nt	nt
COc1cc(/C=N/N=C2/NC(=O)C(c3ccccc3)S2)ccc1O (centres undefined)	-1	-1	19*	9	9	5	9
COC(=O)C1CN(Cc2cn(Cc3ccc(Cl)cc3)nn2)CCS(=O)(=O)N1Cc1ccc(C)cc1 (centres undefined)	nt	2	0	nt	nt	nt	nt
COc1ccc(S(=O)(=O)N(C)C[C@H]2Oc3ccc(NC(=O)CCC(F)(F)F)cc3C(=O)N([C@H](C)CO)C[C@@H]2C)cc1	-1	4	2	nt	8	nt	nt
C[C@@H]1COc2cc(Br)ccc2S(=O)(=O)N1Cc1cn(Cc2ccccc2)nn1	nt	1	3	nt	nt	nt	nt
COc1ccc(NC(=O)N(C)C[C@H]2OCCCC[C@H](C)Oc3ccc(NC(=O)Nc4ccc5c(c4)OCO5)cc3C(=O)N([C@@H](C)CO)C[C@@H]2C)cc1	nt	0	23*	nt	1	nt	6
O=S(=O)(O)c1cc(O)c2cc(Nc3ccccc3)ccc2c1	nt	nt	18*	nt	19*	nt	43*
COCCCNc1nc2c(-c3ccc(Cl)cc3)nnn2c2ccccc12	4	-2	0	0	1	1	nt
CN1C2=N[C@H](c3ccccc3Br)CC(=O)N2/C(=C\c2ccccc2)[C@@H]1c1ccccc1	nt	-3	-3	nt	nt	nt	nt
Cc1ccc(NC(=S)N=Nc2c(O)[nH]c3ccccc23)cc1	-4	-5	-6	0	3	4	nt
O=[N+]([O-])c1ccc(-c2csc(N/N=C/c3cccnc3)n2)cc1	5	2	1	6	4	3	nt
COc1cc(OC)c(C2Nc3cccc4cccc(c34)N2)c(OC)c1	nt	21	21*	nt	-3	nt	7
CC(Sc1ncnc2ccccc12)C(=O)Nc1ccc2c(c1)OCCO2 (centres undefined)	-9	-2	24*	0	-1	-3	-1
CC(=O)c1c(C)[nH]c(C(=O)NCCc2ccc(Cl)cc2)c1C	0	4	2	0	1	9	nt
CC[C@H](CCCc1ccccc1OC)CCS(=O)(=O)N(C)C	nt	1	-2	nt	nt	nt	nt
CCN(Cc1ccccc1)C(=O)C1CCN(CC2CC=CCC2)CC1 (centres undefined)	1	-6	22*	0	-6	1	1
Cc1ccc(-c2c(NC(=O)C3CC3)nc3ncccn23)cc1	nt	-2	-1	nt	nt	nt	nt
O=C(Cc1ccccc1)N/N=C/c1ccc(-c2ccc([N+](=O)[O-])cc2)o1	-5	-2	4	0	6	-4	nt
CCCCn1c(N)c(N(C(=O)CSc2nnnn2-c2ccccc2)C2CCCC2)c(=O)[nH]c1=O	-1	-2	22*	2	-8	nt	16
CC(C)C(C(=O)O)N1C(=O)/C(=C/c2cccn2C)SC1=S (centres undefined)	-5	-11	-2	4	6	-5	nt
